Reference: the supplement of paper PMC4022240
± gives the standard deviation.

How the values were obtained:
Assay in all cases: peptide microarray binding signal (635 nm), min-max normalized on array (fraction of array maximum); higher = stronger binding
Details in all cases: peptide region: H2B 17-29
[1] = molecular target: T1, HaloTag-ATRX ADD domain (163-292)
T1 chain: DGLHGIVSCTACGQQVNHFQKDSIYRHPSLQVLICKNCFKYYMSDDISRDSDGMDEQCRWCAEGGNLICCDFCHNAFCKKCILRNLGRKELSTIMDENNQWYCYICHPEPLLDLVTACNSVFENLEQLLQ
Method: (§1)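 Histone 13-mer peptides were synthesized as cellulose conjugates with a C-terminal 20-atom PEG linker and printed in triplicate on nitrocellulose. The sequence given is the unmodified backbone; PTMs (Kme1/2/3, Kac, Sph/Tph, Rme/Rme2a/Rme2s, Rcit) are listed in the label and the 'peptide modifications' condition. Slides were probed at 4 °C for 1 h with biotin-labelled (HQ)5-HaloTag reader fusions (ATRX-ADD, ING2-PHD) then streptavidin-Alexa647, or with rabbit histone antibodies then anti-rabbit Alexa647. The mean 635 nm signal of the triplicate spots was scaled 0-1 between the lowest and highest values on each array.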

[2] = molecular target: HaloTag-ING2 PHD (mouse Ing2 200-280)
Method: as §1

[3] = molecular target: anti-H3K4me3 antibody ab8580
Method: as §1

[4] = molecular target: anti-H3K9me3 antibody ab8898
Method: as §1

[5] = peptide modifications: H2BK20ac H2BK27ac, binder concentration: 1:2,000 dilution
[6] = peptide modifications: H2BK20ac H2BK27ac, binder concentration: 1:10,000 dilution
[7] = peptide modifications: H2BK20ac H2BK23ac H2BK24ac, binder concentration: 1:2,000 dilution
[8] = peptide modifications: H2BK20ac H2BK23ac H2BK24ac, binder concentration: 1:10,000 dilution
[9] = peptide modifications: H2BK23ac H2BK24ac H2BK27ac, binder concentration: 1:2,000 dilution
[10] = peptide modifications: H2BK23ac H2BK24ac H2BK27ac, binder concentration: 1:10,000 dilution
[11] = peptide modifications: H2BK20ac H2BK24ac H2BK27ac H2BK28ac, binder concentration: 1:2,000 dilution
[12] = peptide modifications: H2BK20ac H2BK24ac H2BK27ac H2BK28ac, binder concentration: 1:10,000 dilution
[13] = peptide modifications: H2BK20ac H2BK23ac H2BK24ac H2BK27ac, binder concentration: 1:2,000 dilution
[14] = peptide modifications: H2BK20ac H2BK23ac H2BK24ac H2BK27ac, binder concentration: 1:10,000 dilution

AVTKAQKKDGKKR [H2B 17-29 A V T Kac A Q K K D G Kac K R]
peptide microarray binding signal ([1]; peptide modifications: H2BK20ac H2BK27ac, binder concentration: 50 nM): 0.00332 ± 9.9e-05
peptide microarray binding signal ([1]; peptide modifications: H2BK20ac H2BK27ac, binder concentration: 500 nM): 0.00976 ± 0.00025
peptide microarray binding signal ([2]; peptide modifications: H2BK20ac H2BK27ac, binder concentration: 10 nM): 0.00573 ± 0.0013
peptide microarray binding signal ([2]; peptide modifications: H2BK20ac H2BK27ac, binder concentration: 100 nM): 0.00397 ± 0.00018
peptide microarray binding signal [3, 5]: 0.00349 ± 0.00028
peptide microarray binding signal [3, 6]: 0.000856 ± 8.9e-06
peptide microarray binding signal [4, 5]: 0.000755 ± 1.7e-05
peptide microarray binding signal [4, 6]: 0.000461 ± 8.7e-06

AVTKAQKKDGKKR [H2B 17-29 A V T Kac A Q Kac Kac D G K K R]
peptide microarray binding signal ([1]; peptide modifications: H2BK20ac H2BK23ac H2BK24ac, binder concentration: 50 nM): 0.00661 ± 0.00032
peptide microarray binding signal ([1]; peptide modifications: H2BK20ac H2BK23ac H2BK24ac, binder concentration: 500 nM): 0.0168 ± 0.0019
peptide microarray binding signal ([2]; peptide modifications: H2BK20ac H2BK23ac H2BK24ac, binder concentration: 10 nM): 0.0274 ± 0.0038
peptide microarray binding signal ([2]; peptide modifications: H2BK20ac H2BK23ac H2BK24ac, binder concentration: 100 nM): 0.0204 ± 0.0078
peptide microarray binding signal [3, 7]: 0.00636 ± 0.0011
peptide microarray binding signal [3, 8]: 0.0024 ± 0.00011
peptide microarray binding signal [4, 7]: 0.00204 ± 0.00015
peptide microarray binding signal [4, 8]: 0.00208 ± 8.4e-05

AVTKAQKKDGKKR [H2B 17-29 A V T K A Q Kac Kac D G Kac K R]
peptide microarray binding signal ([1]; peptide modifications: H2BK23ac H2BK24ac H2BK27ac, binder concentration: 50 nM): 0.00329 ± 7.2e-05
peptide microarray binding signal ([1]; peptide modifications: H2BK23ac H2BK24ac H2BK27ac, binder concentration: 500 nM): 0.00362 ± 0.00012
peptide microarray binding signal ([2]; peptide modifications: H2BK23ac H2BK24ac H2BK27ac, binder concentration: 10 nM): 0.00406 ± 5.6e-05
peptide microarray binding signal ([2]; peptide modifications: H2BK23ac H2BK24ac H2BK27ac, binder concentration: 100 nM): 0.004039 ± 3.4e-05
peptide microarray binding signal [3, 9]: 0.00068 ± 1.9e-05
peptide microarray binding signal [3, 10]: 0.0012 ± 5.2e-05
peptide microarray binding signal [4, 9]: 0.000453 ± 1.3e-05
peptide microarray binding signal [4, 10]: 0.000519 ± 5.6e-06

AVTKAQKKDGKKR [H2B 17-29 A V T Kac A Q K Kac D G Kac Kac R]
peptide microarray binding signal ([1]; peptide modifications: H2BK20ac H2BK24ac H2BK27ac H2BK28ac, binder concentration: 50 nM): 0.00276 ± 5.2e-05
peptide microarray binding signal ([1]; peptide modifications: H2BK20ac H2BK24ac H2BK27ac H2BK28ac, binder concentration: 500 nM): 0.00419 ± 0.00026
peptide microarray binding signal ([2]; peptide modifications: H2BK20ac H2BK24ac H2BK27ac H2BK28ac, binder concentration: 10 nM): 0.00436 ± 0.00021
peptide microarray binding signal ([2]; peptide modifications: H2BK20ac H2BK24ac H2BK27ac H2BK28ac, binder concentration: 100 nM): 0.00489 ± 0.00035
peptide microarray binding signal [3, 11]: 0.000472 ± 1.7e-05
peptide microarray binding signal [3, 12]: 0.000856 ± 8.9e-06
peptide microarray binding signal [4, 11]: 0.000468 ± 1.8e-05
peptide microarray binding signal [4, 12]: 0.000692 ± 7.3e-06

AVTKAQKKDGKKR [H2B 17-29 A V T Kac A Q Kac Kac D G Kac K R]
peptide microarray binding signal ([1]; peptide modifications: H2BK20ac H2BK23ac H2BK24ac H2BK27ac, binder concentration: 50 nM): 0.00357 ± 0.00035
peptide microarray binding signal ([1]; peptide modifications: H2BK20ac H2BK23ac H2BK24ac H2BK27ac, binder concentration: 500 nM): 0.00643 ± 0.00011
peptide microarray binding signal ([2]; peptide modifications: H2BK20ac H2BK23ac H2BK24ac H2BK27ac, binder concentration: 10 nM): 0.00579 ± 0.00026
peptide microarray binding signal ([2]; peptide modifications: H2BK20ac H2BK23ac H2BK24ac H2BK27ac, binder concentration: 100 nM): 0.00702 ± 0.00069
peptide microarray binding signal [3, 13]: 0.00136 ± 0.0002
peptide microarray binding signal [3, 14]: 0.00131 ± 2.6e-05
peptide microarray binding signal [4, 13]: 0.000982 ± 0.00011
peptide microarray binding signal [4, 14]: 0.0011 ± 2.2e-05
